Test results as given in PubChem BioAssay (EPA / NIEHS).
Results filed as inconclusive are left out. Activity calls are given as the source filed them. How the source made its calls: active means hit-call score of the fitted dose curve at least 0.9, where 1 is the maximum; inconclusive means response in the unintended direction; inactive means score below 0.9.

Assays:
[1] = target: Cellular tumor antigen p53 (Homo sapiens) (UniProt P04637); assay: TOX21_p53_BLA_p5_ratio: Tox21 HCT-116 p53 Agonism Beta-lactamase Assay, Ratio, Phase 5 (AID 2283599)
In short: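 HCT-116 p53-bla cells (4000/well) plated 5 h, dosed with compound (217-fold DMSO dilution) for 16 h at 37 C; CCF4-AM substrate 2 h at room temperature. Activity is the 460/530 nm emission ratio (405 nm excitation), fitted in gain-of-signal direction versus DMSO.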

[2] = TOX21_p53_BLA_p5_viability: Viability Assessment in the Tox21 HCT-116 p53 Agonism Beta-lactamase Assay, Phase 5 (AID 2283600)
In short: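 Viability came from CellTiter-Glo ATP luminescence, read after 30 min at room temperature. Before this, HCT-116 p53-bla cells (4000/well) had 16 hours of compound exposure at 37C, with DMSO stocks diluted 217-fold on transfer.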

[3] = target: Cellular tumor antigen p53 (Homo sapiens) (UniProt P04637); assay: TOX21_p53_BLA_p4_ratio: Tox21 HCT-116 p53 Agonism Beta-lactamase Assay, Ratio, Phase 4 (AID 2283601)
In short: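 HCT-116 p53 beta-lactamase reporter cells (4000/well) preincubated 5 h, then compound (217-fold dilution of DMSO stock) for 16 h at 37C. CCF4-AM substrate added 2 h at room temperature; 460/530 nm emission ratio fitted upward versus DMSO.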

Measured: outcome

Sequence of Cellular tumor antigen p53 (Homo sapiens) (P04637 whole entry, looked up): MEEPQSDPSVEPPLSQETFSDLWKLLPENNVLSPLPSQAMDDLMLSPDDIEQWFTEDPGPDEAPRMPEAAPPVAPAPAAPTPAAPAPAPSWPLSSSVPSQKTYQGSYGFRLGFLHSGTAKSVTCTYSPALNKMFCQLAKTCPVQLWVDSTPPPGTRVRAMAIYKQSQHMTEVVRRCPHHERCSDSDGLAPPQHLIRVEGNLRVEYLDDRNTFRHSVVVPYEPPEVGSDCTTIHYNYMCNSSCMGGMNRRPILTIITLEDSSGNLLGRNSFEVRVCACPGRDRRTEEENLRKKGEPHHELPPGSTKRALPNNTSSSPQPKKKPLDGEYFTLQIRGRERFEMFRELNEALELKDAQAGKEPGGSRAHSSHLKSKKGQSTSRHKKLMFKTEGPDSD

O=S(=O)(c1ccc(Cl)cc1)c1cc(Cl)c(Cl)cc1Cl
inactive: all assays above

N#Cc1ccncc1
inactive: all assays above

N#Cc1ccc(Cl)cc1
inactive: all assays above

Cc1cc(Cl)ccc1OC(C)C(=O)O (stereo not given)
inactive: all assays above

Clc1cnc(Oc2ccc(Oc3ncc(Cl)cc3Cl)cc2)c(Cl)c1
inactive: all assays above
